Source: PubChem BioAssay (National Center for Advancing Translational Sciences (NCATS))
In the library only some 2.4% were active in any assay of this set; here they are far more common.
D2 ag-1 = Beta-Arrestin HTS for Positive Allosteric Modulators of the Human D2 Dopamine Receptor: Agonists; D(2) dopamine receptor (Homo sapiens), P14416; DiscoveRx PathHunter D2 beta-arrestin, luminescence, 90 min; 100% = 57 uM dopamine signal; activation, % (no concentration beside the values); hit rate 0.084% among 360,000; in the data active = activation above about 40%; inconclusive = between about 15% and that limit
Target sequence (P14416 whole entry, looked up): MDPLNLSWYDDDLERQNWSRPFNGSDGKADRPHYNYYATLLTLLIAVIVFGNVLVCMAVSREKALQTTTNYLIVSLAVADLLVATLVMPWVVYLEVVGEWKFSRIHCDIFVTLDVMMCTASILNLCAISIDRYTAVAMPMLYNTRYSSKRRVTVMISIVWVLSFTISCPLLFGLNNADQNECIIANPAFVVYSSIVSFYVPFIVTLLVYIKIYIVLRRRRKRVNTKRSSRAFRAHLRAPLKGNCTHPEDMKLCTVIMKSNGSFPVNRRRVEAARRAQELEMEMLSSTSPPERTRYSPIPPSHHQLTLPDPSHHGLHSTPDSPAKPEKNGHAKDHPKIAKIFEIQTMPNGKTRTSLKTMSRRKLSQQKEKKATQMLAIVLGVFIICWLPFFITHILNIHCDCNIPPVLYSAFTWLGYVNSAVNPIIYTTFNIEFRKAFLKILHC
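Agonist mode: compounds alone added to overnight-plated D2 PathHunter cells for 90 min at 37 C, with 57 uM final dopamine (EC100) defining full response. Beta-arrestin recruitment detected by chemiluminescent reagent, read after 1 h at ambient temperature.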
D2 PAM-1 = HTS Assay for Positive Allosteric Modulators of the Human D2 Dopamine Receptor: Primary Screen for Potentiators; D(2) dopamine receptor (Homo sapiens), P14416; potentiation, % at 10 µM; HEK293 T-REx D2, calcium flux, EC20 dopamine potentiation; hit rate 0.34% among 340,000;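 active = potentiation over 3 SD above the plate norm, cut at about 30% in these data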; also: 0% is about no effect
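Primary screen. Calcium kinetics in induced HEK293 T-REx D2 cells: compound pre-addition 180 s, EC20 dopamine, 180 s more.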
D2 PAM-2 = Beta-Arrestin HTS for Positive Allosteric Modulators of the Human D2 Dopamine Receptor: Potentiators; potentiation, % (test concentration not listed); D(2) dopamine receptor (Homo sapiens), P14416; DiscoveRx D2 beta-arrestin cells, luminescence, 90 min; 100% = 57 uM dopamine signal; hit rate 0.23% among 360,000; in the data active = potentiation above about 50%; inconclusive = mostly about 30% to 49%
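PathHunter D2 cells, attached overnight at 37 deg C, received compound in DMSO plus dopamine at EC20 (50 nM final) for 90 min at 37 deg C. Beta-arrestin recruitment was read as luminescence after 1 h with detection reagent at ambient temperature.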
D2 antag = HTS Assay for Allosteric Antagonists of the Human D2 Dopamine Receptor: Primary Screen for Antagonists; D(2) dopamine receptor (Homo sapiens), P14416; HEK293 TREx D2 cells, calcium flux, dopamine EC80; inhibition, % at 10 µM; hit rate 2% among 340,000; AID 485344, 2010; in the data active = inhibition above about 30%; inactive = below that, where a call was filed; also: 0% is about no effect
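In this primary screen, negative modulation is detected by tracking calcium flux after an EC80 dopamine challenge in inducible HEK293 T-REx D2 cells preexposed to test compound for 180 s.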
D2 ag-2 = HTS Assay for Allosteric Agonists of the Human D2 Dopamine Receptor: Primary Screen for Agonists; HEK293 T-REx D2 cells, calcium flux agonist mode; hit rate 0.53% among 340,000; activation, % at 2 µM; AID 485358, 2010;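 active = activation over 3 SD above normal in the single-dose calcium agonist read, cut at about 30% in these data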; also: 0% is about no effect
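Agonism is scored from calcium flux in a force-coupled, inducible HEK293 cell line expressing D2, read kinetically for 180 s after compound addition against dopamine controls.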
D3 ag = qHTS of D3 Dopamine Receptor Agonist: D3 Dopamine Receptor B-arrestin Agonist Confirmatory Assay; shares compounds with D2 ag-2; DiscoveRx D3 beta-arrestin cells, luminescence, 90 min; Potency, µM (doses to about 76.9 µM), for the others: at the highest dose activation, usual class: activators; hit rate 4% among 2,300; AID 720506, 2013;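 also: potency is read from the fitted curve at half-maximal effect; 100% = dopamine control response; nearly all actives have a fitted effect of over 70% in size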
D2 ag-3 = qHTS of D3 Dopamine Receptor Agonist: D2 Dopamine Receptor B-arrestin Agonist Counterscreen; shares compounds with D2 ag-2; DiscoveRx PathHunter D2 beta-arrestin, luminescence, 90 min; response scale: percent relative to full dopamine signal; Potency, µM (doses to about 76.9 µM), for the others: at the top dose activation, hits mostly activators; hit rate 5.9% among 2,300; also: potency is read from the fitted curve at half-maximal effect; % of control where 0% means no effect; nearly all actives have a fitted effect of over 70% in size
Starred values were filed as active, the others as inactive; ? = inconclusive; · = not tested or not shown. Unless noted, calls follow the shape of the dose curve; as a rule, active = well fitted activation curve with a large enough effect; inconclusive = small, poorly fitted or top-dose-only effect; inactive = flat fitted curve, though single readings scatter.

SMILES	D2 ag-1	D2 PAM-1	D2 PAM-2	D2 antag	D2 ag-2	D3 ag	D2 ag-3
CC1=NN(c2ccccc2)C(=O)/C1=C\c1cc(C)n(C)c1C	-8.3	3.0	-8.2	-5.5	-1.0	·	·
Cc1nc(-c2cc(C#N)c(=O)[nH]c2C)cs1	0.2	-0.5	-0.4	7.8	0.6	·	·
C/C=C/c1cc(CN2CCN(c3ccccc3)CC2)c(O)c(OC)c1	5.0	-32.8	2.8	·	·	-5.4%	6.2%
CCCNC(=O)C(Cc1ccc(Cl)cc1)NC(=O)c1ccc(C#N)cc1 (configuration not stated)	-9.2	1.1	-1.3	1.7	0.2	-1.5%	-3.7%
Cc1cc(C(=O)NNC(=O)c2ccc(C(F)(F)F)cc2)no1	-1.4	1.1	-5.6	18.6	0.8	-5.9%	-6.1%
CC1CCN(CCCn2c(=S)[nH]c3ccccc3c2=O)CC1	-2.6	-17.8	-42.4	21.5	-0.3	·	·
CN1CCN(CC(=O)Nc2ccccc2[N+](=O)[O-])CC1	-3.1	-3.9	-21.8	-5.9	1.3	·	·
CCN(CCCC(=O)c1ccc(F)cc1)CCc1ccccc1	12.8	-22.2	-23.6	101.6*	82.9*	?	16.6%
O=S(=O)(NCC(c1ccc2c(c1)OCO2)N1CCN(c2ccccc2)CC1)c1ccccc1 (configuration not stated)	?	-27.8	9.6	80.5*	71.3*	12.8%	?
O=C(COc1ccccc1)Nc1ccc(S(=O)(=O)NCc2ccco2)cc1	1.6	-5.9	-7.1	-5.7	1.2	·	·
O=C(NCCS(=O)(=O)N1CCN(c2ccccc2)CC1)C1CC(=O)N(c2ccccc2)C1 (configuration not stated)	-0.4	13.0	-3.5	-2.1	-0.1	-4.5%	-1.1%
O=C(CN1CCN(c2ccccc2)CC1)Nc1ccc2c(c1)OCCO2	13.8	-30.6	-35.3	45.2*	56.5*	14.7%	?
C=CCN1C(=O)CN=C1Nc1cccc(C)c1	-3.8	·	0.6	·	·	·	·
O=C(c1nc2nc(-c3cccs3)cc(C(F)(F)F)n2n1)N1CCN(Cc2ccccc2)CC1	-1.0	-10.7	19.4	4.7	65.2*	-7.2%	1.2%
CCOC(=O)c1nc2nc(-c3cccs3)cc(C(F)(F)F)n2n1	3.0	13.0	-8.4	-4.1	2.3	·	·
CN(C)c1cc2c(cc1NS(=O)(=O)c1ccccc1)n(C)c(=O)n2C	-4.8	0.2	-0.6	3.1	1.5	·	·
O=C(Nc1cccc(Cl)c1)c1nc[nH]c1C(=O)NCc1ccccc1	-4.0	1.6	-7.0	-1.2	1.4	-5.0%	-2.3%
N#C/C(=C\c1c(N2CCCCC2)nc2ccccn2c1=O)C(=O)NC1CCS(=O)(=O)C1 (configuration not stated)	-3.1	-2.4	-7.7	6.5	0.2	·	·
CC1CCN(CCCNC(=O)c2cn(C)c3ccc(S(=O)(=O)N(C)C4CCCCC4)cc3c2=O)CC1	·	11.4	·	·	-0.8	·	·
CN1C/C(=C/c2ccsc2)C(=O)/C(=C/c2ccsc2)C1	1.1	-22.8	-18.8	44.4*	69.4*	0.1%	-2.1%
CC(=O)CCc1ccc(OCC(O)CNCCOc2ccc(C)cc2)cc1 (configuration not stated)	5.9	-26.2	-7.4	61.0*	66.0*	?	?
C/C(=N\NC(=O)c1nnn(-c2nonc2N)c1-c1ccc2c(c1)OCO2)c1cccs1	-1.4	7.5	-5.2	36.8*	32.3*	-1.5%	-2.6%
O=C(NCC1CCCO1)/C(=C/c1ccccc1)NC(=O)c1ccccc1 (configuration not stated)	-3.6	1.2	-8.2	-14.2	-0.4	·	·
O=C(NCc1ccccc1)c1nncc(-c2ccccc2)n1	-4.6	-2.5	-14.9	9.2	-0.3	1.9%	-3.7%
O=C(Nc1nnc(S(=O)(=O)N2CCCCCC2)s1)c1ccccc1Cl	2.5	4.2	-5.7	·	1.9	·	·
SMILES	D2 ag-1	D2 PAM-1	D2 PAM-2	D2 antag	D2 ag-2	D3 ag	D2 ag-3
CN(C)S(=O)(=O)Oc1ccsc1C(=O)Nc1cccc(Cl)c1	-3.2	-1.5	-13.0	-4.1	0.5	·	·
CC(C)[C@H](Nc1ccc(S(=O)(=O)N2CCOCC2)cc1[N+](=O)[O-])C(=O)OCC(=O)N(C(C)C)C(C)C	-0.4	0.7	-9.8	23.4	1.5	-9.1%	7.5%
COC(=O)c1cc(Nc2cc(C)c3ccc(O)cc3n2)cc(C(=O)OC)c1	-1.4	-0.6	-0.5	7.0	0.1	·	·
COc1cccc(CC(=O)OCC(=O)N(C)CC(=O)Nc2ccccc2Cl)c1	-5.0	-3.9	-10.7	5.9	-0.3	-8.9%	0.0%
O=C(CCN1CCCC1Cc1ccccc1)c1ccc2c(c1)OCCO2 (configuration not stated)	6.8	-27.6	-17.5	108.7*	82.4*	?	?
COc1ccc(NC(=O)C(=O)NCCN2CCN(C(=O)c3ccco3)CC2)cc1	13.8	-12.9	20.2	22.4	39.3*	5.01µM*	22.8%
CC(=O)c1ccc(N2CCN(C(=O)C3CCCN(S(=O)(=O)c4cnc[nH]4)C3)CC2)cc1 (configuration not stated)	-2.2	5.6	-6.1	32.4*	1.1	-3.4%	-7.4%
Cc1nc2c([nH]1)C1(CCN(Cc3ccccc3)CC1)C(C#N)=C(N)O2	?	-36.0	7.8	60.0*	71.4*	7.9%	10.5%
O=C(Cc1c(F)cccc1Cl)NNC(=O)c1ccncc1	7.9	3.9	-3.4	-9.5	-0.4	-1.8%	-0.7%
CCCCCCCOC(=O)C1=C(C)Nc2ncnn2C1c1cccs1 (configuration not stated)	-2.2	15.6	6.9	-14.7	0.4	·	·
COc1ccc2cc(C=O)n(C)c2c1	-3.9	1.3	0.9	-1.1	0.1	2.2%	-4.6%
O=C(CCSc1nc(-c2ccco2)cc(C(F)(F)F)n1)N1CCN(c2ccccn2)CC1	-0.4	-17.1	2.3	6.0	52.0*	-6.7%	-0.1%
Cc1ccccc1OCCCc1c(C)n[nH]c1C	1.4	·	4.7	-4.0	1.1	·	·
O=C(NCc1cccnc1)Nc1cccc(C(F)(F)F)c1	-0.8	-12.4	-14.8	-10.0	0.4	·	·
